# Hit rate of the full screen: of about 200,000 compounds, about 4,500 (2.2%) were called active. About 12% were inconclusive and are not listed. This excerpt belongs to a sample that is enriched for actives. Some structures have more than one record in an assay (separate samples or runs), and their calls can disagree. Values without a mark were called inactive. The call rests on the fitted dose curve; in most records, active means well fitted inhibition curve with a large enough effect; inconclusive means small, poorly fitted or top-dose-only effect, or effect the other way; inactive means flat fitted curve, though single readings scatter.
# Target: Cruzipain (Trypanosoma cruzi) (UniProt P25779)
# Sequence (P25779 123-467 limits assumed): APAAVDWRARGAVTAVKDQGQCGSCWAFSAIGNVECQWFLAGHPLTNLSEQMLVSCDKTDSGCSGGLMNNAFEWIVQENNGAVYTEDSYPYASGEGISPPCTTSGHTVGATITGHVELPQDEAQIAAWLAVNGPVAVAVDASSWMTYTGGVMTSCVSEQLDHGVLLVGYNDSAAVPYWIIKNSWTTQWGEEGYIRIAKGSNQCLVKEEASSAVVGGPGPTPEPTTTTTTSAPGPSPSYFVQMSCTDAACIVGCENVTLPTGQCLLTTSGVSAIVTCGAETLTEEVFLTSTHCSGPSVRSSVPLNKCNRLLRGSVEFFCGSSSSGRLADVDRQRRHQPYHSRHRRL
# Assay: qHTS Assay for Promiscuous and Specific Inhibitors of Cruzain (without detergent); further: nearly all actives have a fitted effect of over 40% in size;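 on max response, negative = inhibition: plate controls were enzyme without inhibitor for no effect and buffer without enzyme for full effect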
# Conditions: purified cruzain, Z-FR-AMC fluorescence, no detergent
# In short: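 Purified cruzain at 1.5 nM, pre-incubated 15 min with compound at room temperature in 100 mM sodium acetate pH 5.5, 5 mM DTT, 0.00005% Triton X-100. Reaction started with 2 uM Z-FR-AMC; AMC fluorescence increase over 60 s gives rate.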
# Potency means the concentration at half of the fitted maximal effect.
Compound,"max response, negative = inhibition [%]",Potency
CCOc1cccc(C(=O)Nc2cccnc2)c1,1.56,
COc1ccc(OCCCC(=O)NCCc2ccccc2)cc1,-1.93,
COc1ccc(C(=O)CSc2nnc(NC(=O)C3CC(=O)N(c4cccc(OC)c4)C3)s2)cc1 (centres undefined),-5.43,
CCn1c(C(=O)Nc2cc(Cl)ccc2C)cc2sc(Cl)cc21,4.79,
Cc1ccccc1OC/C(O)=C(\C#N)c1nc2ccccc2[nH]1,,20 µM (active)
CC(C)CC(NS(=O)(=O)c1ccc2c(c1)oc(=O)n2C)C(=O)NCc1ccccc1Cl (centres undefined),-14,
CCOC(=O)c1sc(=S)n(-c2cccc(OC)c2)c1N,-7.85,
Cc1cc(=O)[nH]c(SCC(=O)N2c3ccccc3CC2C)n1 (centres undefined),-2.54,
O=C(NCCc1ccccc1)c1ccc2c(c1)N(Cc1ccccc1)C(=O)c1ccccc1S2(=O)=O,,20 µM (active)
O=C1Nc2ccccc2C12Nc1ccccc1S2 (centres undefined),,25.1 µM (active)
Cc1cccc(C(=O)OCC(=O)Nc2sc3c(c2C#N)CCC3)c1,,25.1 µM (active)
Cc1cccc(C(=O)NCCc2nc3ccccc3n2Cc2ccccc2Cl)c1,15.2,
CCOc1ccc(-n2c(SCC(=O)NCc3ccccc3)nc3n[nH]c(C)c3c2=N)cc1,6.06,
Cc1ccc(S(=O)(=O)n2nc(C)c(S(=O)(=O)N3CCCCCC3)c2C)cc1,-10.4,
Cc1ccc(C(=O)COC(=O)c2cccc(N3C(=O)c4c(C)nc5ccccc5c4C3=O)c2)cc1C,,7.94 µM (active)
Cc1nn(CC(=O)O)c(=O)c2cc3cc(F)ccc3n12,-12.5,
Cn1c(=O)n(C)c2cc(C(=O)Nc3ccc4c(c3)OCO4)ccc21,-14,
COc1cccc(CNc2nccn(-c3ccc(OC)c(OC)c3)c2=O)c1,4.88,
CC(=O)Nc1ccc(NC(=O)CCCc2nc(-c3ccc(C(C)(C)C)cc3)no2)cc1,-10.5,
CCOC(=O)C1CCN(c2nc3c(S(=O)(=O)c4ccc(CC)cc4)nnn3c3ccc(Cl)cc23)CC1,-25.4,
Cc1ccc(C(=O)CC2(O)C(=O)N(CCc3ccccc3)c3ccc(Br)cc32)cc1 (centres undefined),7.97,
CC(C)c1ccc(Nc2nnc(SCC(=O)c3nnc(-c4ccccc4)o3)s2)cc1,,12.6 µM (active)

Compound,"max response, negative = inhibition [%]",Potency
CCOC(=O)c1cc2c(=O)n3ccccc3nc2n(CCCOC)c1=NC(=O)C(C)(C)Oc1ccc(Cl)cc1,4,
COc1ccccc1Nc1c2c(nc3ccc(NC(=O)/C=C/c4cc(OC)c(OC)c(OC)c4)cc13)CCCC2,-4.58,
CC(C)c1ccc(NC(=O)Cn2nnc(C(=O)NCCc3ccccc3)c2N)cc1,,3.16 µM (active)
Cc1cccc(N(C)C(=O)CS(=O)(=O)c2cccc3nsnc23)c1,-1.79,
O=C(NC(=S)Nc1ccc(NC(=O)c2cccs2)cc1)c1ccc([N+](=O)[O-])cc1,,12.6 µM (active)
Cc1nn(-c2ccccn2)c2c1C(c1ccncc1)C1=C(CC(C)(C)CC1=O)N2 (centres undefined),-9,
O=C(NCc1ccco1)c1cc2sccc2n1Cc1ccc(F)cc1,-11.7,
COc1ccccc1N1CCN(C(=O)c2cc(-c3ccc(Br)cc3)on2)CC1,16.1,
O=C(O)c1ccc(NC(=O)c2cccs2)cc1,-2.86,
CCOC(=O)c1cn(CC(=O)Nc2ccc(C(C)C)cc2)nn1,3.14,
CCCCN(CC)CCCNC(=O)c1nn(C)c2c1CS(=O)(=O)c1ccccc1-2,5.31,
Cc1ccc(CN2CCCn3nc(C(=O)NCc4ccccc4Cl)cc3C2=O)cc1,12.6,
O=C(NCc1ccc(Cl)cc1)c1ccc2c(c1)nnn2C1CCCC1,-10.2,
CCCc1nc(NCc2ccc3c(c2)OCO3)c2nnn(Cc3ccccc3Cl)c2n1,,7.94 µM (active)
CN1CCN(C(CNC(=O)c2ccccc2F)c2ccc3c(c2)OCO3)CC1 (centres undefined),7.63,
CSc1nc(-c2ccccc2Cl)nc2c1Cc1c(CO)cnc(C)c1O2,-8.02,
COc1ccc(OC)c(CNC(=O)Cn2nc(C)c3c(C)n(-c4ccccc4)nc3c2=O)c1,-8.59,
Cc1ccc(C)c(Cn2c(C)c(CNCc3ccc(F)cc3)c(C(=O)O)c2C)c1,16.1,
COc1ccc(OC)c2sc(N3CCN(C(=O)C4COc5ccccc5O4)CC3)nc12 (centres undefined),-0.959,
Cc1cccc(NC(=O)N2CCN(C)c3ncccc32)c1C,2.65,
COc1ccc(CC(=O)Nc2ccc(-c3nc4ccccc4s3)c(C)c2)cc1,7.02,
COc1ccc(N2C(=O)NC(NS(=O)(=O)c3ccc(Cl)cc3)(C(F)(F)F)C2=O)cc1 (centres undefined),-4.66,

Compound,"max response, negative = inhibition [%]",Potency
COc1ccc(-n2nc(C(=O)NCCc3ccc(Cl)cc3)c3c4ccccc4n(C)c3c2=O)cc1Cl,-5.4,
CCCCCN1CC(O)=C(c2nc(-c3ccc(Cl)cc3)cs2)C1=N,,5.01 µM (active)
Nc1c(C(=O)NCc2ccccc2)nnn1Cc1cccc(Cl)c1,-27.5,
Cc1cccc(-n2ccnc2SCC(=O)Nc2cccc3ccccc23)c1C,-4.61,
Cn1c(=O)c2c(SCC(=O)N3CCc4ccccc43)nc(-c3ccc(Cl)cc3)nc2n(C)c1=O,16.5,
CN(Cc1ccccc1)C(=O)c1cn(C)c2ccc(S(=O)(=O)N(C)C3CCCCC3)cc2c1=O,5.7,
COC(=O)C(NC(=O)c1ccc(OC)cc1)(Nc1ncc(S(=O)(=O)c2ccc([N+](=O)[O-])cc2)s1)C(F)(F)F (centres undefined),-9.17,
COc1cc(NC(=O)Nc2ccc(C)cc2)cc([N+](=O)[O-])c1,-24.4,
Cc1ccc(Cl)cc1NC(=O)CSc1nccn1C,1.47,
CCOc1ccc(N(CC)S(=O)(=O)N2CCCC(C(=O)NCc3ccc(SC)cc3)C2)cc1 (centres undefined),16,
CCOc1ccc(NC(=O)CSc2ncnc3c2sc2ccccc23)cc1,-8.47,25.1 µM (active)
O=c1cc(CN2CCN(S(=O)(=O)/C=C/c3ccccc3)CC2)c2ccc(O)cc2o1,-11.9,
COC(=O)Cc1ccc(NC(=S)NCc2ccc(Cl)cc2)cc1,-2.73,
NS(=O)(=O)c1ccc(CCNC(=O)CCCCCn2c(=O)[nH]c3ccccc3c2=O)cc1,-15.6,
CCCC1=Nc2cc(C(=O)NCc3ccco3)ccc2Sc2ccccc21,-12.6,
Cc1ccc(OCCSc2nc(-c3cccs3)nc3cc(=O)[nH]n23)cc1Cl,3.5,
COc1ccccc1CSc1nc2ccccc2[nH]1,4.13,
CCOC(=O)c1c(NC(=O)c2ccc(Br)o2)sc2c1CCCC2,-20.9,
CCS(=O)(=O)N1CCc2cc(C(=O)N3CCN(c4ccccc4OC)CC3)ccc21,-11.9,
Cc1ccc(-c2cc(C(=O)Oc3ccccc3Cl)no2)cc1C,0.973,
Cc1ccc(-c2nnc(Nc3ccc(OCC(N)=O)cc3)c3ccccc23)cc1S(=O)(=O)NCC1CCCO1 (centres undefined),7.01,
COc1ccc(S(=O)(=O)c2c(Nc3ccc(C)cc3)sc(C(=O)c3ccc(C)cc3)c2N)cc1,,5.01 µM (active)

Compound,"max response, negative = inhibition [%]",Potency
COc1ccc(-c2cc(NCc3ccc(F)cc3)n3cnnc3n2)cc1,6.65,
NC(=O)N1CCCC1C(=O)Nc1ccc(Cl)c(Cl)c1 (centres undefined),-7.92,
O=C(CSc1nnc(Nc2ccccc2)s1)Nc1cccnc1Cl,-18,
COC(=O)c1c(NC(=O)CCCOc2ccccc2)sc2c1CCC(C)C2 (centres undefined),0.0824,
O=C(Cn1nc(Cc2cccnc2)c2ccccc2c1=O)N1CCN(c2ccccc2F)CC1,-3.19,
Cc1ccc(Cc2nc3ccccc3nc2SCC(=O)Nc2cccc(C(F)(F)F)c2)cc1,-25,
CCCN(CCC)C(=O)C1CCCN(c2ncnc3c2nc2n3CCCCC2)C1 (centres undefined),9.35,
Cc1csc2nc(COC(=O)c3ccccc3NC(=O)c3ccccc3Cl)cc(=O)n12,-1.98,
CCc1ccc(NC(=O)CN2C(=O)C(c3ccccc3)=NC23CCCCCC3)cc1,-25.9,
O=C(CSc1nc2ccccc2[nH]1)c1cccs1,-7.22,
O=C(Nc1ccc2c(c1)OCO2)c1ccc(N2C(=O)c3ccccc3C2=O)cc1,,6.31 µM (active)
COc1ccc(C(=O)Nc2nc(-c3ccc(OC)cc3)c(-c3ccc([N+](=O)[O-])cc3)s2)cc1,,7.94 µM (active)
Cc1ccc(Cl)cc1N(C)C(=O)Cn1nc(Cc2cccnc2)c2ccccc2c1=O,14.5,
CCS(=O)(=O)c1ncc(N(Cc2ccc(F)cc2)Cc2ccco2)c(C(=O)Nc2cc(C)ccc2C)n1,-19.1,
COC(=O)c1sccc1N/N=C(\C)c1ccc(F)c(Cl)c1,,20 µM (active)
Cc1ccc(C(=O)NCCSc2c(C)[nH]c3ccccc23)cc1C,13.2,
CCc1ccccc1NC(=O)CSc1nnc(-c2ccccc2)c(-c2ccccc2)n1,-0.884,
N#CC1=C(SCc2ccc(C#N)cc2)N=C(N)C(c2nc(-c3ccccc3)cs2)C12CCCCC2 (centres undefined),,10 µM (active)
Cc1ccc(C(=O)Oc2coc(CSc3nnc(NC(=O)c4cccs4)s3)cc2=O)cc1C,,25.1 µM (active)
CCOc1ccc(NC(=O)Cn2c(C)ccc(C#N)c2=O)cc1,-12.5,
C=CC(C1=CC(=O)C=CC1=O)c1ccc(O)cc1 (centres undefined),-6.77,
O=[N+]([O-])c1ccc(N2CCN(S(=O)(=O)c3ccccc3)CC2)cc1N1CCc2ccccc2C1,,7.94 µM (active)

# — PubChem BioAssay AID1476 (National Center for Advancing Translational Sciences (NCATS), 2009)
